# According to PubChem BioAssay:
# Calls of active or inactive are those of the source.
# How the values were obtained:
# [1] = tested on: Plasmodium falciparum Sir2 (PF13_0152, Sir2A); assay: Plasmodium falciparum Sir2A binding compounds – biochemical, small-molecule microarray, 635 nm fluorescence, primary screen (AID 1098); details: fluorescence 635 nm, higher = more signal;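 further: score merges spot fluorescence intensity with its signal-to-noise ratio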
# [2] = probe aDKK1 binding to arrayed compounds – biochemical, biotinylated probe, 635/667 nm fluorescence, primary screen (AID 1099); details: small-molecule microarray, higher = more signal;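 further: score merges 667nm spot fluorescence with signal to noise across triplicate slides; reference of the scale not given here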
# [3] = probe aCHRDL2 binding to arrayed compounds – biochemical, biotinylated probe, 635/667 nm fluorescence, primary screen (AID 1100); details: small-molecule microarray, higher = more signal
# [4] = change in splice reporter luminescence, either direction, cell-based, HEK293, spliceosome inhibition project, primary screen (AID 1101); details: HEK293 splicing luciferase reporter, 24 h, higher = more signal, called active from +8 up or from −8 down;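 further: HEK293 cells carrying a splicing-competent luciferase reporter gene; test concentration not given here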
# [5] = molecular target: Fibroblast growth factor 10 (Homo sapiens) (UniProt O15520); assay: compounds binding fibroblast growth factor 10 – biochemical, small-molecule microarray, 635 nm fluorescence, primary screen (AID 1102); details: FGF10 binding, fluorescence 635 nm, higher = more signal
# [6] = tested on: glycogen synthase kinase-3 (GSK3A per assay name; protocol says GSK3B); assay: compounds binding glycogen synthase kinase-3 – biochemical, small-molecule microarray, 635 nm fluorescence, GSK3A, primary screen (AID 1103); details: fluorescence 635 nm, higher = more signal; further: the record names both GSK3A and GSK3B
# [7] = molecular target: Epidermal growth factor receptor (Homo sapiens) (UniProt P00533); assay: compounds binding epidermal growth factor receptor – biochemical, small-molecule microarray, 635 nm fluorescence, primary screen (AID 1104); details: EGFR binding, higher = more signal;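 further: score merges 667 nm emission intensity with spot signal to noise over triplicate slides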
# [8] = molecular target: Follistatin-related protein 3 (Homo sapiens) (UniProt O95633); assay: compounds binding follistatin-related protein 3 – biochemical, small-molecule microarray, 635 nm fluorescence, primary screen (AID 1105); details: FSTL3 binding, higher = more signal;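 further: score merges emission near 667 nm and signal to noise per printed spot across three slides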
# [9] = molecular target: Dickkopf-related protein 1 (Homo sapiens) (UniProt O94907); assay: small molecules binding DKK1 protein – biochemical, small-molecule microarray, 635 nm fluorescence scan, primary screen (AID 1106); details: higher = more signal;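 further: score merges emission near 667 nm with signal to noise over three replicate slides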
# [10] = tested on: Inhibin beta A chain (activin A); assay: small molecules binding activin A – biochemical, small-molecule microarray, 635 nm fluorescence scan, primary screen (AID 1107); details: INHBA, higher = more signal;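 further: mouse activin A protein probed at 4.33 µg/mL on printed slides; score merges bound-protein fluorescence near 667 nm with spot signal-to-noise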
# Sequence of Fibroblast growth factor 10 (Homo sapiens) (O15520 whole entry, looked up): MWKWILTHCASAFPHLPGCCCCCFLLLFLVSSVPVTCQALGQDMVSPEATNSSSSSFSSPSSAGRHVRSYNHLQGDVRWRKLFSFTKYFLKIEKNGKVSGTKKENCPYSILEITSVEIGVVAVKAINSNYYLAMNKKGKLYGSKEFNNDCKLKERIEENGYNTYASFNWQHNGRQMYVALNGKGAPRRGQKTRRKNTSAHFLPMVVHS
# Sequence of Epidermal growth factor receptor (Homo sapiens) (P00533 whole entry, looked up): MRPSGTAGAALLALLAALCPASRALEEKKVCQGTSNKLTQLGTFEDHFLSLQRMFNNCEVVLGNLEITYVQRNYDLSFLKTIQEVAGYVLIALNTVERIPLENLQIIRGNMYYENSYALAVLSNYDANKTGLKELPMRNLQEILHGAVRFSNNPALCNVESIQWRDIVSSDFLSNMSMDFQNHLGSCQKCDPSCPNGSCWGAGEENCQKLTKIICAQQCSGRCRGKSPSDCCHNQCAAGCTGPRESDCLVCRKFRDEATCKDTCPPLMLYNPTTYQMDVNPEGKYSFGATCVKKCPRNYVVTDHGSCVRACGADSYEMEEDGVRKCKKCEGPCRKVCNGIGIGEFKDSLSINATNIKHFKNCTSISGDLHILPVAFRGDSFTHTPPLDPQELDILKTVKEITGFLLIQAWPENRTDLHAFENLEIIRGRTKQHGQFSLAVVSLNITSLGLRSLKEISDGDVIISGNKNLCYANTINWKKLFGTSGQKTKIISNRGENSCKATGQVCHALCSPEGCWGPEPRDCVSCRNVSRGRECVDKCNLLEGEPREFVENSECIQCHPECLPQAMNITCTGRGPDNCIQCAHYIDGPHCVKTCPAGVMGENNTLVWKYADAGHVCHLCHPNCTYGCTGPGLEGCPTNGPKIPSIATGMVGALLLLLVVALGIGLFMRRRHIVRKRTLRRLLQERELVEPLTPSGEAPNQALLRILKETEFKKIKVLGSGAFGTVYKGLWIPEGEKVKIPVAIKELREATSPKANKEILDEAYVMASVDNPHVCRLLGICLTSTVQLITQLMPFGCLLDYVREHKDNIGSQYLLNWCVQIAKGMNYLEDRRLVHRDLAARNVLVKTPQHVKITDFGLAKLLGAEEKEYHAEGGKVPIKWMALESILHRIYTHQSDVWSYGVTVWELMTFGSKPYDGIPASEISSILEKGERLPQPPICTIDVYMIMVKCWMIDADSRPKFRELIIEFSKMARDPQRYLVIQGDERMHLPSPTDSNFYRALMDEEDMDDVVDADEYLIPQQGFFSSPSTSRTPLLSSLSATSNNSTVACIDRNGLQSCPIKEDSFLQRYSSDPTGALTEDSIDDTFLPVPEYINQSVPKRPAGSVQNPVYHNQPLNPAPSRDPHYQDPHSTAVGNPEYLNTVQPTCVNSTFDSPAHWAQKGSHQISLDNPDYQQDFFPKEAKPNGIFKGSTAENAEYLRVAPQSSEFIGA
# Sequence of Follistatin-related protein 3 (Homo sapiens) (O95633 whole entry, looked up): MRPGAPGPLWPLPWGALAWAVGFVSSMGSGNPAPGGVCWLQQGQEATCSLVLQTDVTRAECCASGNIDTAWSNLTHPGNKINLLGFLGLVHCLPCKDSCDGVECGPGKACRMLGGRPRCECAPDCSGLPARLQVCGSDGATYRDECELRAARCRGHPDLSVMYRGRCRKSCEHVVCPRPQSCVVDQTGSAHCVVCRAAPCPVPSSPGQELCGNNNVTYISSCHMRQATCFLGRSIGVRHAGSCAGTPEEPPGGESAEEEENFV
# Sequence of Dickkopf-related protein 1 (Homo sapiens) (O94907 whole entry, looked up): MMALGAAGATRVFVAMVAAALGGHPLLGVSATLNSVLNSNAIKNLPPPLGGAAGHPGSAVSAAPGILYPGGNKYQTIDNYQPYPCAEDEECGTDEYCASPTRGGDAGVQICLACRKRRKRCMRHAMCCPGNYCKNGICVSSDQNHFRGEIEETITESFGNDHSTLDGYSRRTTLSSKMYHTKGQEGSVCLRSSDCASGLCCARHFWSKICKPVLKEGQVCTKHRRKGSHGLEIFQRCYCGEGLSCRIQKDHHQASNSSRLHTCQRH
SMILES,composite z-score [1],composite z-score [2],composite z-score [3],z-score [4],composite z-score [5],composite z-score [6],composite z-score [7],composite z-score [8],composite z-score [9],composite z-score [10]
COCC1=C([C@H](O)CCc2ccccc2)[C@H](CO)[C@@H]2C(=O)N(Cc3ccccc3)C(=O)[C@@H]2C1,-0.0333,-0.253,-0.25,0.212 (inactive),0.438,0.0321,0.313,0.265,0.391,0.554
O=C1C[C@@](C(=O)O)(c2ccc([N+](=O)[O-])cc2)[C@@H](c2ccc(CO)cc2I)N1CC12CC3CC(CC(C3)C1)C2,0.816,1.23,1.13,-0.0388 (inactive),0.248,0.48,0.12,0.206,-1.1,0.723
O=C1OCC=C[C@H]2OC34C=CCN(c5ccc(Cl)cc5)C(=O)[C@H]3N(CCCO)C(=O)[C@@H]4[C@@H]12 (stereo not given in full),-0.0096,-0.477,0.673,-0.915 (inactive),-0.742,-1.19,-0.781,-0.551,-1.32,1.23
Cc1ccc(S(=O)(=O)N2CC(C(=O)O)=CCC2c2ccccc2)cc1 (stereo not given),1.11,0.133,0.696,0.566 (inactive),-0.265,-0.5,-0.638,-0.95,-1.6,-0.538
C=C[C@H](C)[C@H](O)c1ccc(OCCO)cc1,0.771,-0.564,0.883,-0.961 (inactive),-0.772,-1.21,-1.58,-0.607,-1.97,-2.79
O=C1C[C@@](C(=O)O)(c2ccc([N+](=O)[O-])cc2)[C@@H](c2ccc(CO)cc2I)N1C1CCCCC1,1.24,-0.162,0.862,-2.72 (inactive),1.27,-0.428,0.126,0.596,-0.605,0.775
CN1C(=O)C2C=CC(C(O)C(c3ccccc3)c3ccccc3)N(Nc3ccccc3)C2C1=O (stereo not given),0.929,0.724,0.883,0.559 (inactive),1.11,1.32,0.247,1.07,-0.138,0.596
CN(C)CCCC[C@@H]1NC(=O)[C@@H]2C[C@H](C(=O)NCCCCCN)[C@H](c3ccc(O)cc3)N2C1=O,0.016,0.442,0.916,-0.159 (inactive),-0.008,0.31,-0.912,-1.25,-0.722,-0.273
C=CCCN(CC#C[C@H]1Oc2ccccc2S(=O)(=O)N2CCC[C@@H]12)S(=O)(=O)c1ccc(C)cc1,0.327,-0.342,-0.289,3.09 (inactive),0.371,0.0464,0.185,0.485,0.435,1.45
COC(=O)c1nc2oc1CC[C@@H](CO)NC(=O)N(C)Cc1cn(nn1)C[C@H](Cc1ccccc1)NC2=O,0.68,-0.268,0.269,-0.275 (inactive),0.133,-0.587,-0.647,-0.221,-0.4,0.697
COCCCNC(=O)[C@]1(Cc2ccccc2N=[N+]=[N-])N=C(c2ccc(OCCCO)cc2)O[C@@H]1c1ccccc1CN=[N+]=[N-],1.09,1.2,1.01,-0.4 (inactive),1.26,0.644,0.504,0.912,0.318,0.928
[N-]=[N+]=Nc1ccccc1C[C@]1(C(=O)N2CCCCC2)N=C(c2ccc(OCCCO)cc2)O[C@H]1c1ccccc1N=[N+]=[N-],1.42,0.0941,1.18,-0.103 (inactive),1.4,0.743,-0.0207,0.611,-0.235,1.25
CC1CC/C=C\[C@H]2OC34C=CCN(c5ccc6ccccc6c5)C(=O)[C@H]3N(CCCCCO)C(=O)[C@@H]4C2C(=O)O1 (stereo not given in full),0.207,0.207,0.62,0.375 (inactive),-1.34,-1.25,0.0445,-0.213,-1.58,-0.522
CCCCN1CC=CC23O[C@@H]4C=CCCOC(=O)C4[C@H]2C(=O)N(CCCO)[C@@H]3C1=O (stereo not given in full),-1.07,-0.132,-0.114,-1.21 (inactive),-0.649,-1.12,-0.597,-0.739,-0.0604,0.824
CC(=O)N1Cc2ccccc2C[C@@]2(N=C(c3ccc(OCCCO)cc3)O[C@H]2c2ccccc2)C1=O,1.54,0.927,0.82,-2.97 (inactive),1.16,1.09,0.361,1.19,0.653,1.03
CCCC[C@@H]1C[C@H]1[C@@H](NC(=O)c1ccco1)c1ccccc1,-1.69,-0.145,1.01,0.00344 (inactive),-1.01,-1.31,-2.01,-1.63,-2.05,0.735
C=C[C@@H](C)[C@@H](OC(=O)Nc1ccc(OC)cc1)c1ccc(O)c2ccccc12,1.13,-0.241,-0.576,-0.0898 (inactive),0.856,0.357,0.762,0.723,0.475,1.24
